Sm TGR block: qHTS Assay for the Inhibitors of Schistosoma Mansoni Peroxiredoxins. purified TGR, DTNB reduction, TNB absorbance 405 nm. Potency, µM (highest dose often 114 µM), for inactives: at the top dose activity change, negative = inhibition, usual class: inhibitors. Schistosoma mansoni thioredoxin glutathione reductase (TGR), Q962Y6. 3% of 360,000 active. AID 485364, 2010; also: % is scaled to controls: 0 for no effect and ±100 for the full control effect; nearly all actives have a fitted effect of over 60% in size
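TGR 20 nM + NADPH 100 uM (dispensed conc.), cpd preinc 15 min RT; start with NADPH (500 uM addition) then DTNB (15 mM addition). Kinetic TNB absorbance, 405 nm filter. Four-parameter Hill fit across titration.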
Pf growth 96h: Primary qHTS for delayed death inhibitors of the malarial parasite plastid, 96 hour incubation; P. falciparum luciferase reporter growth, 96 h; Potency, µM (series often up to 28.7 µM), for the others: at the highest dose activity change, negative = inhibition, most hits filed as inhibitors; 6.9% of 320,000 active; also: % is scaled to controls: 0 for no effect and ±100 for the full control effect
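Readout is luminescence from an integrated firefly luciferase in P. falciparum. Red cells, 2% hematocrit and 0.05% parasitemia final, were cultured with compound through two parasite generations (96 hours) at 37 C, 5% CO2.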
AmpC detergent: qHTS Inhibitors of AmpC Beta-Lactamase (assay with detergent); AmpC hydrolysis of nitrocefin, absorbance 480 nm, 0.01% Triton; P00811; Potency, µM (top dose mostly 114 µM), for the others: at the highest dose activity change, negative = inhibition, most hits filed as inhibitors; 0.041% of 370,000 active;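 also: 0% = no-compound wells and -100% = no-enzyme wells; nearly all actives have a fitted effect of over 25% in size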
Target sequence (P00811 whole entry, looked up): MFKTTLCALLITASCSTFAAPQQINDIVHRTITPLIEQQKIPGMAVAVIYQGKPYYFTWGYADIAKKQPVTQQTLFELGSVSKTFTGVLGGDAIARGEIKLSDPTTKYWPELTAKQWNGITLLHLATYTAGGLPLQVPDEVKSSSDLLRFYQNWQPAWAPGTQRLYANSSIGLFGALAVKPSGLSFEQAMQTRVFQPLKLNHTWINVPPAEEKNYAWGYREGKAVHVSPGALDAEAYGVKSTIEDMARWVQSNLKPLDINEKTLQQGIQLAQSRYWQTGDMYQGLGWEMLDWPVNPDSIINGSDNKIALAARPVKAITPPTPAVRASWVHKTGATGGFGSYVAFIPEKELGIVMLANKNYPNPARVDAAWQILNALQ
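20 mM phosphate pH 7.0 + 0.01% (detergent screen) or 0.0001% Triton X-100; 5.3 nM AmpC reagent; cpd preinc 15 min RT; nitrocefin (800 uM stock) to start; A480 q20 s × 4 min; Activity was normalised to no-enzyme and no-compound control wells.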
SARS PLP yeast: qHTS of Yeast-based Assay for SARS-CoV PLP. S. cerevisiae expressing SARS-CoV PLpro, growth rescue. Potency, µM (highest dose often 32.9 µM), for inactives: at the highest dose activity, positive = growth rescue, actives largely listed as activators. 0.19% of 330,000 active. AID 485353, 2010; calls by dose curve; also: 0% is about no effect; nearly all actives have a fitted effect of over 55% in size
AmpC no deterg: qHTS Inhibitors of AmpC Beta-Lactamase (assay without detergent) | P00811 | AmpC nitrocefin hydrolysis, absorbance 480 nm, 0.0001% Triton | Potency, µM (titrated, usually from 57.1 µM), without a hit: at the top dose activity change, negative = inhibition, hits mostly inhibitors | 0.52% of 330,000 active | AID 485341, 2010;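 also: plate controls were no compound for no effect and no enzyme for full effect; nearly all actives have a fitted effect of over 20% in size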
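20 mM phosphate pH 7.0 + 0.01% (detergent screen) or 0.0001% Triton X-100; 5.3 nM AmpC reagent; cpd preinc 15 min RT; nitrocefin (800 uM stock) to start; A480 q20 s × 4 min; Activity was normalised to no-enzyme and no-compound control wells.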
Pf growth 48h: Primary qHTS for delayed death inhibitors of the malarial parasite plastid, 48 hour incubation. P. falciparum luciferase growth in erythrocytes, 48 h. AID 504832, 2011. Potency, µM (doses to about 28.7 µM), inactives show at the top dose activity change, negative = inhibition, hits mostly inhibitors. 5.9% of 310,000 active; also: % is scaled to controls: 0 for no effect and ±100 for the full control effect
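Cell-based growth assay: transgenic P. falciparum expressing firefly luciferase, cultured in red cells within RPMI 1640 containing 0.5% w/v Albumax, 24 mM bicarbonate and gentamycin. A drop in luciferase activity indicates inhibition.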
Starred values were filed as active, the others as inactive; ? = inconclusive; · = no result given; ! = not active in a repeat; [ ] = dose if it differs, or a comment. Most compounds without a hit are left out; they make up all but 12% or so of the library. Unless noted, calls follow the shape of the dose curve; as a rule, active = well fitted curve in the direction sought with a large enough effect; inconclusive = small, poorly fitted or top-dose-only effect, or another doubt; inactive = no such curve, though single readings can be large; an effect the other way counts as inactive or inconclusive. Potency is read from the fitted curve at half-maximal effect.

SMILES	Sm TGR block	Pf growth 96h	AmpC detergent	SARS PLP yeast	AmpC no deterg	Pf growth 48h
COC(=O)c1cc(NS(=O)(=O)c2ccc(N3CCOCC3)c(NC(C)=O)c2)cc(C(=O)OC)c1	-24%	?	?	1%	-6%	2%
Cc1cc(C)n(-c2nc3ccccc3c(=O)n2OCC(=O)N(C)C)n1	14%	2%	3%	-2%	13%	?
CC(=O)Nc1ccc(S(=O)(=O)N2CCOCC2)cc1	0%	2.9µM*	4%	28%	-12%	0%
CCn1cc(S(=O)(=O)c2ccc(C)cc2)[nH]c1=O	6%	?	-4%	-1%	-21%	2%
O=C(NCC(c1cccnc1)N1CCc2ccccc21)C(=O)Nc1ccccc1F (centres undefined)	0%	·	0%	·	·	·
CCc1ccc(N2C(=O)C3ON(c4ccccc4)C(c4ccco4)C3C2=O)cc1 (centres undefined)	?	16%	?	-5%	-11%	13%
CCOc1ccc(NS(=O)(=O)c2ccc3[nH]cc(C(=O)NCC4CCCO4)c(=O)c3c2)cc1 (centres undefined)	-2%	0.029µM*	-11%	2%	118%	111%
C=CCNC(=S)Nc1sc2c(c1C(N)=O)CCCC2	1%	2%	-1%	1%	-37%	7%
COc1ccc(N2CCN(Cc3cc(=O)oc4cc(-c5ccccc5)c(O)cc34)CC2)cc1	-20%	2.9µM*	-16%	0%	-29%	1.9µM*
CCOC(=O)N1CCN(Cc2nc3cc(NC(=O)c4ccco4)ccc3n2C)CC1	50µM*	39%	-4%	-1%	22%	?
CN(Cc1ccccc1)C(=O)c1nc[nH]c1C(=O)N(C)Cc1ccccc1	-21%	?	8%	-4%	-9%	43%
O=C(c1cc(-c2cccc(Cl)c2)nc2ccccc12)N1CCCC1	-2%	-1%	6%	-2%	133%	?
Cc1ccccc1OCc1nc2c3c(ncn2n1)-c1ccccc1CC31CCCC1	-2%	5.2µM*	-2%	23%	-20%	?
COCCNc1cc(C)c(C#N)c2nc3ccccc3n12	-26%	·	2%	9%	-1%	?
NC(N)=NS(=O)(=O)c1ccc(NC(=S)NC(=O)c2ccncc2)cc1	20µM*	?	-1%	-3%	-11%	9%
O=C(CSc1nc(O)c(C/C=C/c2ccccc2)c(=O)[nH]1)Nc1cccc(F)c1	-25%	·	-5%	·	·	·
Cn1c(=O)c2c(nc(CN3CCc4ccccc4C3)n2Cc2cccc(Cl)c2)n(C)c1=O	0%	1.9µM*	?	-16%	69%	3.3µM*
Cc1ccc(OCC(=O)Nc2cc(S(=O)(=O)N3CCCCC3)ccc2N2CCN(C)CC2)c(C)c1	-9%	1.5µM*	-12%	1%	134%	2.3µM*
O=P(CCNCc1ccco1)(c1ccccc1)c1ccccc1	-30%	-12%	-11%	1%	-2%	-8%
FC(F)(F)c1cc(CO[C@@H]2CCCN[C@@H]2c2ccccc2)cc(C(F)(F)F)c1	-13%	?	?	·	50%	12µM*
CCC(C)(C)NC(=O)C(Sc1ccccc1)c1ccccc1 (centres undefined)	5%	10µM*	-6%	-2%	-23%	?
CCOC(=O)Cc1csc(NC(=O)CSc2nnc(C)n2C)n1	1%	10µM*	-9%	-1%	-22%	11%
CC(C)(C)c1ccc(C(=O)Nc2ccc(Cl)cc2C(=O)c2ccccc2)cc1	0%	·	-1%	·	·	·
O=C(CN1C(=O)c2ccccc2S1(=O)=O)c1ccc2c(c1)OCCCO2	0%	1.5µM*	-3%	1%	-15%	?
COc1cccc(NC(=O)c2oc3ccccc3c2NC(=O)c2ccc(C(F)(F)F)cc2)c1	5%	·	10%	·	·	·
SMILES	Sm TGR block	Pf growth 96h	AmpC detergent	SARS PLP yeast	AmpC no deterg	Pf growth 48h
COc1ccccc1-c1ccc(=O)n(CC(=O)NC(C)(C)C)n1	0%	7.4µM*	-2%	0%	-9%	46%
Nc1cccc(C(=O)OCC(=O)Nc2cccc3c2C(=O)c2ccccc2C3=O)c1	-5%	-12%	-3%	5%	-12%	20%
CC(=O)N1CCN(Cc2nc3cc(NC(=O)C4CCCCC4)ccc3n2C)CC1	-4%	1.9µM*	0%	·	·	-23%
O=C(N/N=C/c1cn(-c2cccs2)nc1-c1ccccc1)c1ccccc1Br	-3%	?	?	-11%	-36%	11%
CCCCc1nnc(SCc2cc(=O)c3cc(C(=O)OCC)ccc3[nH]2)n1C	0%	·	-4%	·	·	·
CC(Oc1ccccc1F)c1nnc(SCC(=O)NCc2ccc3c(c2)OCO3)o1 (centres undefined)	-16%	?	-1%	-1%	-43%	?
COC(=O)c1c(SCC(=O)Nc2ccccc2OC)[nH]c2ccccc2c1=O	4%	·	-2%	·	·	·
c1ccc(Sc2cccc3ccccc23)c(CNC2=NCCN2)c1	4%	0.93µM*	1%	-80%	-7%	1.2µM*
Cc1cccc(C)c1NC(=O)CSc1nnc(NC(=O)c2ccccc2C(=O)O)s1	6%	?	-3%	0%	-20%	0%
C[C@H](CO)N1C[C@H](C)[C@@H](CN(C)C(=O)Nc2ccccc2)Oc2ccc(NC(=O)Cc3ccccc3)cc2C1=O	·	·	·	-3%	96%	·
O=C(CN1C2=NCCN2c2ccccc21)c1ccco1	9%[11.4 µM]	13µM*	-7%	5%	-11%	·

Bioassay records as filed in PubChem BioAssay.
